# Test results taken from PubChem BioAssay (NCATS).
# Results filed as inconclusive are left out. Unmarked numbers belong to inactive results. The source made the active and inactive calls. The call rests on the fitted dose curve; in most records, active means well fitted inhibition curve with a large enough effect; inconclusive means small, poorly fitted or top-dose-only effect, or effect the other way; inactive means flat fitted curve, though single readings scatter.
# Molecular target: ATPase family AAA domain-containing protein 5 (Homo sapiens) (UniProt Q96QE3)
# Assay: Validation screen for small molecules that inhibit ELG1-dependent DNA repair in human embryonic kidney (HEK293T) cells expressing luciferase-tagged ELG1 (AID 493107);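 further: cells co-treated with the DNA-damaging agent 5-fluorouridine alongside compound; inhibitors lower the ELG1-luciferase luminescence signal; nearly all actives have a fitted effect of over 70% in size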
# Details: HEK293T ELG1-luciferase level, luminescence, 5-fluorouridine co-treatment, 16 h; series mostly up to 46.1 µM; activity change, negative = decrease: at the top concentration
# Outline: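 ELG1-luciferase HEK293T reporter; 5-fluorouridine + compound/DMSO, 16 hr, 37 °C, 5% CO2; ONE-Glo 30 min RT; luminescence read, qHTS format.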
# On the % scale 0 is the no-effect control and ±100 the full control effect.
# ATPase family AAA domain-containing protein 5 (Homo sapiens), sequence (Q96QE3 whole entry, looked up, the tested form may be a part): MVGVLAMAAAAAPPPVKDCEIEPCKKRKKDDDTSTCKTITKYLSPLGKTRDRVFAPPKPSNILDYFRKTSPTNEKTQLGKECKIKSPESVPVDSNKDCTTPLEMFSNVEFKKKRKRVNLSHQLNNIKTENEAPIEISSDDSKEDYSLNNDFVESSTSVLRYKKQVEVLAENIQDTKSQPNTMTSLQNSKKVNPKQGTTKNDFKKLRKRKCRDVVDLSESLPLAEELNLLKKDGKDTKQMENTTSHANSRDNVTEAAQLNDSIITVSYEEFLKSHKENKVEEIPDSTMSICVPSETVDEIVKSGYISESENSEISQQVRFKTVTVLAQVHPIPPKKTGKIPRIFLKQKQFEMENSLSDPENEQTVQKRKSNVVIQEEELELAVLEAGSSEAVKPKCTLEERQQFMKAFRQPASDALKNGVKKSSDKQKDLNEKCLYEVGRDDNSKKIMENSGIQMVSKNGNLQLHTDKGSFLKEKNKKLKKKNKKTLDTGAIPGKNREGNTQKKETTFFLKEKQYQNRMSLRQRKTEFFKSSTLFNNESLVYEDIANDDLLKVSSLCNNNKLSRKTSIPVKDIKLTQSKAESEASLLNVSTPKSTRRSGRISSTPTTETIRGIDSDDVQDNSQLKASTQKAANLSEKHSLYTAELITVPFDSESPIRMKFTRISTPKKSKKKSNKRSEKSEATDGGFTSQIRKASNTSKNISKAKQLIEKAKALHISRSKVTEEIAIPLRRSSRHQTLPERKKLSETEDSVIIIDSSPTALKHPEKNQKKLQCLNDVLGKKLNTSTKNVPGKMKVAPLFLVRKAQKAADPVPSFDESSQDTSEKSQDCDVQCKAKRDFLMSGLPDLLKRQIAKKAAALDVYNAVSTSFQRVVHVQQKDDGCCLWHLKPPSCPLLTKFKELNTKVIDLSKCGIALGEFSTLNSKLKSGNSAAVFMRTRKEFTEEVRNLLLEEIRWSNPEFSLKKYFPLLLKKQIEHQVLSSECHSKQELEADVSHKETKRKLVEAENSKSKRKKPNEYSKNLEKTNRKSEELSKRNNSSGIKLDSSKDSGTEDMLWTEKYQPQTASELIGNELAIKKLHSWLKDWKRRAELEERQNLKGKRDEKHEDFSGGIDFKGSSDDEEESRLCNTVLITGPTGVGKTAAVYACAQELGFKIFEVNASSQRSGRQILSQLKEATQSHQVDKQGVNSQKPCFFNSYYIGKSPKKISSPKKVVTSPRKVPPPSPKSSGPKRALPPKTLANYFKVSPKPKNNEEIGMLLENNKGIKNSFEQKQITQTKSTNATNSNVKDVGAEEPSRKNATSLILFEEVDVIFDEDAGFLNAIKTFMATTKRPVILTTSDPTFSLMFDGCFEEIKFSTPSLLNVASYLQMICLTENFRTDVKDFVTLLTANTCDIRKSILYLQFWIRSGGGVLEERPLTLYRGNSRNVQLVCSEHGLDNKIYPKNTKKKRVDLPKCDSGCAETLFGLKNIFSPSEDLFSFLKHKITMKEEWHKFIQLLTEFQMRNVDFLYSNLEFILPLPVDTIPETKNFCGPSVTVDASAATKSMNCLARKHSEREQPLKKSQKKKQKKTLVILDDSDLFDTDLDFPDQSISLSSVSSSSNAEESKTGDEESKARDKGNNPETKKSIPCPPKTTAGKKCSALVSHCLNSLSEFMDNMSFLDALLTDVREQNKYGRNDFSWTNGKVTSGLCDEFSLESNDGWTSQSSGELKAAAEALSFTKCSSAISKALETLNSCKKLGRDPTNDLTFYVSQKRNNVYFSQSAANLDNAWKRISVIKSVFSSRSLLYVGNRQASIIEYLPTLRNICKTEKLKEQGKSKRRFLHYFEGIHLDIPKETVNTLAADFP
Compound,"activity change, negative = decrease",outcome
CC(=O)N[C@@H](CS)C(=O)O,-2.27%,–
COC(=O)[C@@H]1[C@H]2C[C@H]3c4[nH]c5ccccc5c4CCN3C[C@@H]2CC[C@@H]1O,-14.1%,–
CCCNC(=O)NS(=O)(=O)c1ccc(Cl)cc1,5.74%,–
CC(=O)c1ccc(S(=O)(=O)NC(=O)NC2CCCCC2)cc1,1.4%,–
Clc1ccc(Cn2c(CN3CCCC3)nc3ccccc32)cc1,6.95%,–
O=C(O)CCc1nc(-c2ccccc2)c(-c2ccccc2)o1,3.06%,–
CC(C)NCC(O)COc1cccc2[nH]ccc12 (centres undefined),5.89%,–
O=C1NCC2(CCN(CCc3ccccc3)CC2)O1,-0.585%,–
CN(C)CCC(c1ccccc1)c1ccccn1 (centres undefined),-5.62%,–
CCN(CC)C(=O)c1ccc(O)c(OC)c1,-1.09%,–
CCN1CCC[C@H]1CNC(=O)c1cc(S(N)(=O)=O)ccc1OC,-0.627%,–
NC(N)=Nc1nc(CSCC/C(N)=N/S(N)(=O)=O)cs1,-12.4%,–
Cc1cccc(C)c1OCC(C)N (centres undefined),0.777%,–
O=C1NC(=O)C(c2ccccc2)(c2ccccc2)N1,0.365%,–
C[N+](C)(C)CCCCCC[N+](C)(C)C,–,inactive
CCN(CC)CCOC(=O)c1ccc(N)cc1,15.7%,–
NCCS,-2.36%,–
COc1ccccc1N1CCN(CCCNc2cc(=O)n(C)c(=O)n2C)CC1,2.68%,–
CCCCC1C(=O)N(c2ccccc2)N(c2ccccc2)C1=O,7.87%,–
